The record followed here is paper PMC7826789 (International Journal of Molecular Sciences, 2021).

For the compound `Nc1nccc(-c2c(-c3ccc(F)cc3)ncn2CCCN2CCOCC2)n1` [SB-216385], the Kinases covered entry in the test on MAP2K4 is on record as “MAP2K4”.
As for `CN(C)C/C=C/C(=O)Nc1ccc(C(=O)Nc2cccc(Nc3ncc(Cl)c(-c4c[nH]c5ccccc45)n3)c2)cc1` [THZ1], the Kinases covered result in the test with MAP3K11 is recorded as “MAP3K11”; in the test with MAPK8, “MAPK8”.
Take `CCn1c(-c2nonc2N)nc2ccccc21` [SB-693162]: the Kinases covered entry with MAP3K19 is “MAP3K19”.
Turning to `Cc1cccc(CC(=O)N2CCc3c2ccc(-c2cn(C)c4ncnc(N)c24)c3F)n1` [GSK2656157], in the test with MAP3K2, the Kinases covered entry is “MAP3K2”.
As to `CC(C)(C)c1ccc(C(=O)Nc2cn3cc(-c4cccnc4)ccc3n2)cc1` [TPKI-58], in the test with MAP3K5, the Kinases covered entry is recorded as “MAP3K5”.
For the compound `Cc1cc(-c2ccc3c(c2)CC[C@@H](N[C@@H](C)c2ccccc2)C3)cnc1N` [GW412617], the Kinases covered result in the test with MAP4K2 is on record as “MAP4K2”.
As for `Cl.O=C1Nc2ccc(-c3cccnc3)cc2C1=Cc1cc(Br)c(O)c(Br)c1` [GW429374A], the Kinases covered entry with MAP4K4 was “MAP4K4”.
Regarding `COCCNC(=O)c1ccc(-c2cc(C(=O)NC3CC3)cc(F)c2C)cc1` [GW868318], in the test with MAPK11, the Kinases covered entry was “MAPK11”.
The same measure, in the same setting: as for `Cc1ccc(C(=O)NCC(N)=O)cc1-n1c(C)cc(OCc2ccc(F)cc2F)c(Br)c1=O` [PFE-PKIS 1], the entry is “MAPK11”.
For `Cc1cnc(Nc2ccc(F)cc2Cl)nc1-c1c[nH]c(C(=O)N[C@H](CO)c2cccc(Cl)c2)c1` [Vertex 11e], the values for the Kinases covered result in the test with MAPK1 and in the test with MAPK3 were “MAPK1” and “MAPK3”, respectively.
For `O=C1Nc2ccc(I)cc2C1=Cc1cc(Br)c(O)c(Br)c1` [GW305074X], the Kinases covered entry with MAPK3 is listed as “MAPK3”.
In the case of `CCOc1cc(N2CCC(O)CC2)ccc1Nc1ncc2c(n1)N(C)c1ccccc1C(=O)N2C` [XMD8-92], the Kinases covered entry in the test on MAPK7 is listed as “MAPK7”.
With `CCOc1cc(C(=O)N2CCC(N3CCN(C)CC3)CC2)ccc1Nc1ncc2c(n1)N(C1CCCC1)c1ccccc1C(=O)N2C` [ERK5-IN-1], the Kinases covered entry with MAPK7 is listed as “MAPK7”.
For the compound `FC1=CC(C3=NC2=CC(OC)=C(OC)C=C2C(N[C@H]4[C@H]([C@](C)(O)C)CNC4)=N3)=C(O)C=C1.Cl.Cl` [CCT241533], the Kinases covered entry in the test on MARK3 was “MARK3”.
Consider `CC(C)COC(=O)c1ccc2c(c1)/C(=C/Nc1ccc(S(N)(=O)=O)cc1)C(=O)N2` [GW416981X], for which the Kinases covered result in the test on MELK is listed as “MELK”.
`NS(=O)(=O)c1ccc(N/N=C2\C(=O)Nc3ccc(C(=O)NCCc4c[nH]cn4)cc32)cc1` [GW300660X]: the Kinases covered entry in the test with MELK is recorded as “MELK”.
